Screens deposited in PubChem by National Center for Advancing Translational Sciences (NCATS).
The list is not random: actives were taken first. Their share in the collection is about 0.92%.
BLM inh – qHTS Assay for Inhibitors of Bloom's syndrome helicase (BLM); RecQ-like DNA helicase BLM (Homo sapiens), P54132; recombinant BLM DNA unwinding, fluorescence dequenching; Potency, µM (series often up to 56.1 µM), for the others: top-dose activity change, negative = inhibition, most hits filed as inhibitors; 0.2% of 350,000 active; AID 2528, 2010;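 further: plate controls were vehicle for no effect and no enzyme for full effect; nearly all actives have a fitted effect of over 35% in size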
TDP1 inh – qHTS Assay for Inhibitors of Tyrosyl-DNA Phosphodiesterase (TDP1); Tyrosyl-DNA phosphodiesterase 1 (Homo sapiens), Q9NUW8; recombinant TDP1, AlphaScreen DNA substrate cleavage; Potency, µM (series often up to 130 µM), for inactives: at the highest dose activity change, negative = inhibition, actives largely listed as inhibitors; 0.28% of 350,000 active; AID 485290, 2010; further: nearly all actives have a fitted effect of over 40% in size
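Steps: enzyme plus compound, 15 min RT; add biotin/phosphotyrosine-FITC oligonucleotide (15 nM final), react 5 min; add donor/acceptor beads (10 ug/ml final), 10 min; read AlphaScreen. Tdp1 at 1 nM final.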
APE1 inh-1 – qHTS Assay for Inhibitors of the Human Apurinic/apyrimidinic Endonuclease 1 (APE1). 0.35% of 350,000 active. DNA repair nuclease/redox regulator APEX1 (Homo sapiens), P27695. recombinant APE1, TAMRA/BHQ-2 abasic DNA cleavage fluorescence. Potency, µM (titrated, usually from 65.8 µM), for inactives: top-dose activity change, negative = inhibition, actives largely listed as inhibitors;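 further: plate controls were vehicle for no effect and reference inhibitor for full effect; nearly all actives have a fitted effect of over 55% in size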
Target sequence (P27695 whole entry, looked up): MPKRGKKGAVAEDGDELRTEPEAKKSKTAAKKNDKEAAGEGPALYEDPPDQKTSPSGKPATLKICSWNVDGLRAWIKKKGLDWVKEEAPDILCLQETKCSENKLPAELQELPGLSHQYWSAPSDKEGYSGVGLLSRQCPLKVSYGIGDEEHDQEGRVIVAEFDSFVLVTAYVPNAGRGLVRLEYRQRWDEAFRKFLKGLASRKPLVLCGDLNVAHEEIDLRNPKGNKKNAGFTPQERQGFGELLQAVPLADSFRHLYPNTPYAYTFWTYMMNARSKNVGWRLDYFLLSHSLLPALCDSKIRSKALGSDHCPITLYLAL
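Substrate: short duplex with […] THF abasic site, 5'-TAMRA and 3'-BHQ-2, 50 nM final. APE1 at 0.75 nM, preincubated 15 min RT with compound. Fluorescence increase from first to third read measured activity.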
RECQ1 inh – qHTS Assay for Inhibitors of RecQ-Like Dna Helicase 1 (RECQ1); ATP-dependent DNA helicase Q1 (Homo sapiens), P46063; RECQ1 DNA unwinding, red fluorescence kinetic read; Potency, µM (series often up to 57.3 µM), inactives show at the highest dose activity, negative = inhibition, usual class: inhibitors; 0.54% of 240,000 active;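 further: plate controls were vehicle for no effect and no enzyme for full effect; nearly all actives have a fitted effect of over 30% in size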
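RECQ1T1 50 nM; forked duplex (20 bp + 30-nt ss tails) 200 nM, ATP 2 mM final; pH 8.0, 2 mM MgCl2, 2.5 ug/ml poly(dI-dC); 15 min compound preincubation; discontinuous kinetic read over 2 h at RT.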
FEN1 inhibitor – qHTS Assay for the Inhibitors of Human Flap endonuclease 1 (FEN1); Recombinant FEN1 flap cleavage, fluorescence, 15 min; Potency, µM (titrated, usually from 114 µM), without a hit: at the highest dose activity change, negative = inhibition, most hits filed as inhibitors; 0.35% of 390,000 active; further: nearly all actives have a fitted effect of over 65% in size
Target sequence (P39748 whole entry, looked up): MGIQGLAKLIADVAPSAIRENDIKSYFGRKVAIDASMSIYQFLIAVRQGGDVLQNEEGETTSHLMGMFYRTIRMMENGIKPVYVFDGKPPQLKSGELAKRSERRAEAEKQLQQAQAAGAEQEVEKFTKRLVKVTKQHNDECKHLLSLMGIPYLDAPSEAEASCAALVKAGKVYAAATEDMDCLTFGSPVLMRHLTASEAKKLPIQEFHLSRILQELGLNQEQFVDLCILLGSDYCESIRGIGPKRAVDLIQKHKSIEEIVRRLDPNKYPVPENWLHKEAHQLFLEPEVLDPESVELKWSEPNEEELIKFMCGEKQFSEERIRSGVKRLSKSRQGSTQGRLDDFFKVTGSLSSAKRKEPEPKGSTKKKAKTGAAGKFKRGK
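Enzyme 10 nM, 15 min RT preincubation with compound; start with substrate 50 nM final; reads at 0 and 15 min; qHTS titration, four-parameter Hill fit.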
APE1 dye cs – Counterscreen for APE1 Inhibitors: Fluorescent Dye Displacement Assay; shares compounds with APE1 inh-1; DNA fluorescent dye displacement counterscreen, fluorescence; Potency, µM (doses to about 28.5 µM), for inactives: top-dose activity change, negative = inhibition, actives largely listed as inhibitors; 7% of 480 active; AID 2564, 2010;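 further: loss of thiazole orange fluorescence as the dye is displaced from duplex DNA; 0% = ThO with dsDNA and no compound and -100% = ThO without dsDNA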
EndoIV counter – Counterscreen for APE1 Inhibitors: qHTS Assay for Inhibitors of Endonuclease IV; shares compounds with APE1 inh-1; E. coli Endo IV, fluorogenic AP-site DNA cleavage; Potency, µM (highest dose often 27.1 µM), for the others: at the top dose activity change, negative = inhibition, hits mostly inhibitors; 4% of 560 active;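 further: plate controls were uninhibited enzyme wells for no effect and no enzyme buffer wells for full effect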
APE1 inh-2 – Confirmation qHTS Assay for Inhibitors of the Human Apurinic/apyrimidinic Endonuclease 1 (APE1); shares compounds with APE1 inh-1; purified APE1, fluorogenic abasic-site DNA cleavage; Potency, µM (top dose mostly 57.1 µM), without a hit: at the top dose activity change, negative = inhibition, actives largely listed as inhibitors; 44% of 750 active; AID 2572, 2010; further: nearly all actives have a fitted effect of over 30% in size
APE1 FP inh – qHTS FP-Based Assay for Inhibitors of the Human Apurinic/apyrimidinic Endonuclease 1 (APE1); AID 2573, 2010; 7% of 480 active; Potency, µM (doses to about 28.5 µM), inactives show top-dose activity, negative = inhibition, actives largely listed as inhibitors; shares compounds with APE1 inh-1; APE1 binding to TAMRA-labelled double-stranded DNA, fluorescence polarization displacement
Numbers without * were called inactive; i = inactive; ? = inconclusive; / = not tested or not shown; ! = not active in a repeat; [ ] = remark or other dose. The call rests on the fitted dose curve; in most records, active means well fitted curve in the direction sought with a large enough effect; inconclusive means small, poorly fitted or top-dose-only effect, or another doubt; inactive means no such curve, though single readings can be large; an effect the other way counts as inactive or inconclusive. Unless noted, on the % scale 0 is the no-effect control and ±100 the full control effect; potency means the concentration at half of the fitted maximal effect.

SMILES	BLM inh	TDP1 inh	APE1 inh-1	RECQ1 inh	FEN1 inhibitor	APE1 inh-2	others
CC(C)C(=O)Nc1ccc(-c2ccc3nncn3n2)cc1	-1%	0%	-1%	i	-4%	/
CCOC(=O)c1cc2c(=O)n3ccccc3nc2n(Cc2ccco2)c1=NC(=O)c1ccccc1OC	-24%	79µM*!	?	-21%	-12%	-35%
Cc1ccc(N=Nc2ccc(N)cc2C)c(S(N)(=O)=O)c1	-6%	9%	-2%	i	-4%	/
Cc1cc2c(s1)c1cnn(Cc3ccc(C(F)(F)F)cc3F)c(=O)c1n2C	/	-2%	/	/	/	/
COc1ccccc1-c1nn2c(-c3cc(-c4ccccc4)n[nH]3)nnc2s1	/	1%	/	/	5%	/
O=C1CS(=O)(=O)C2(C(=O)N(Cc3ccccc3Cl)c3ccccc32)N1c1ccc(F)cc1 (configuration not stated)	-8%	6%	/	/	-16%	/
NC(=O)c1cc[n+](CC2=C(C(=O)O)N3C(=O)[C@@H](NC(=O)[C@@H](c4ccccc4)S(=O)(=O)[O-])[C@H]3SC2)cc1	/	11µM*	?	-4%	40µM*	-76%	EndoIV counter=3%[57.1 µM]
COc1ccc(NS(=O)(=O)c2ccc(O)c(C(=O)OCC(=O)NC(C)C3CC4CCC3C4)c2)cc1 (configuration not stated)	-12%	/	22µM*	-14%	2%	?	APE1 dye cs=?;EndoIV counter=-6%;APE1 FP inh=?
NC[C@@H](O)c1ccc(O)c(O)c1	13µM*!	?	1µM*	14µM*!	/	4µM*	EndoIV counter=-5%[57.1 µM]
Cc1cc(C(=O)O)ccc1-c1ccc(/C=C2\NC(=O)N(Cc3ccc(F)cc3)C2=O)o1	5%	4µM*	13µM*	-28%	?	40µM*	APE1 dye cs=?;EndoIV counter=4%;APE1 FP inh=-1%
Brc1ccc([C@H]2CN3CCSC3=N2)cc1	/	10%[56.1 µM]	-5%	-3%	15%	-28%	EndoIV counter=-6%[57.1 µM]
CCOc1cc2sc(N3CCC(C(=O)Nc4ccccc4C(=O)OC)CC3)nc2cc1Br	-2%	-2%	/	/	7%	/
CO[C@H]1COC(=O)[C@@H](C)COC(=O)[C@H](C)NC(=O)C/C=C\[C@H]1C	-3%[12.4 µM]	6%[21 µM]	-11%[12.4 µM]	-2%[11.5 µM]	/	/
CCOC(=O)c1cc2c(=O)n3ccccc3nc2n(Cc2ccco2)c1=NC(=O)c1cccc(OC)c1	?	-3%	-9%	-10%	-10%	/
Cc1cnc2c(C)cccc2c1/C=C/c1ccc(N(C)C)cc1	/	/	/	/	-27%	/
CC(=O)C1=C(O)C(=O)N(Cc2ccccc2)C1c1ccco1 (configuration not stated)	-6%	0.79µM*	1µM*	-15%	-32%	?	APE1 dye cs=-5%;EndoIV counter=5%;APE1 FP inh=0%
CCOC(=O)CNS(=O)(=O)c1cc(-c2nn(C)c(=O)c3ccccc23)ccc1C	1%	50µM*	35µM*	-3%	0%	10µM*	APE1 dye cs=-7%;EndoIV counter=9%;APE1 FP inh=-14%
COC(=O)C1=C[C@@H](C(=O)OC)[C@@H]2C3=C(C(=O)C2(C)C)[C@H](C)n2c(=O)n(C)c(=O)n2[C@@H]3C1	8%	16%	-2%	12%	-20%	/
Oc1ccc(COC2CCN(Cc3ccccc3)C2)c2cccnc12 (configuration not stated)	/	/	25%	/	/	/
COc1ccc(-c2coc3cc(O)ccc3c2=O)cc1O	-5%	-1%	?	-31%	-17%	-10%[24.4 µM]	APE1 dye cs=-7%;EndoIV counter=6%;APE1 FP inh=-6%
COc1cc(OC)c2c(-c3ccccc3)cc(=O)oc2c1C(CC(=O)N1CCN(c2ccccc2)CC1)c1ccc2c(c1)OCO2 (configuration not stated)	-11%	?	?	i	/	13µM*	APE1 dye cs=2%;EndoIV counter=0%;APE1 FP inh=-43%
O=C(Nc1cccc(S(=O)(=O)N2CCOCC2)c1)C1CCCCN1S(=O)(=O)c1ccccc1 (configuration not stated)	/	1%	-9%	/	-9%	/
COc1ccc(CN2C(=O)N(c3ccccc3)C(=O)C2c2ccccc2)cc1COc1ccc(NC(C)=O)cc1 (configuration not stated)	/	0%	/	/	-15%	/
Oc1ccccc1Oc1c(F)c(F)nc(N2CCCC2)c1F	-23%	-1%	?	-25%	-10%	?	APE1 dye cs=-9%;EndoIV counter=-1%;APE1 FP inh=-6%
COC(=O)CCC(=O)N1CCc2cc(S(=O)(=O)N3CCc4ccccc43)ccc21	-5%	3%	11%	-3%	-12%	/
SMILES	BLM inh	TDP1 inh	APE1 inh-1	RECQ1 inh	FEN1 inhibitor	APE1 inh-2	others
O=c1c(-c2c(O)cc(O)c3c(=O)cc(-c4ccc(O)cc4)oc23)c(-c2ccc(O)cc2)oc2cc(O)cc(O)c12	13µM*	/	0.79µM*	13µM*	50µM*	2µM*	APE1 dye cs=14µM*;EndoIV counter=?;APE1 FP inh=0%
BrC/C=C/CBr	/	4%	2%	-7%	/	/
COc1ccc(CC(=O)NC2CC(=O)N(c3cccc(F)c3)C2)cc1 (configuration not stated)	-11%	0%	/	/	18%	/
Cc1ccc2c(c1)cc(C(=O)NCc1ccccc1C)n2C	-3%	3%	/	/	1%	/
O=C(Nc1ccc([N+](=O)[O-])cc1)Nc1ccc2[nH]c(=O)[nH]c2c1	-24%	-2%	?	-27%	-17%	?	APE1 dye cs=-18%;EndoIV counter=-3%;APE1 FP inh=11%
O=C(c1ccccc1)c1ccc(OCCCN2CCCC2)cc1	-9%	-12%	3%	12%	-2%	/
O=C(O)c1ccccc1-c1ccc(/C=c2\sc3nc4cc(Br)cnc4n3c2=O)o1	-9%	7.9µM*	22µM*	14µM*	10µM*	8.9µM*	APE1 dye cs=20%;EndoIV counter=17%;APE1 FP inh=?
Cc1ccc(C(=O)O)cc1-c1ccc(C=C2C(=O)c3ccccc3C2=O)o1	4%	-2%	-7%	-10%	?	/
Cc1cccc(N2NC(=O)/C(=C/c3ccc(-c4ccc(Cl)c(C(=O)O)c4)o3)C2=O)c1	-12%	11µM*	18µM*	?	?	?	APE1 dye cs=-14%;EndoIV counter=2%;APE1 FP inh=1%
Cc1cc[n+](-c2[nH]c(=O)sc2/C=N/N=C(\[O-])CCn2c3ccccc3c3ccccc32)cc1	-9%	5%	1%	-4%	-15%	/
